Sampled rows, rich in hits. Any-hit rate of the full collection: about 19%.
HT1080-NT tox – kills 2HG-producing HT-1080-NT fibrosarcoma cells; Potency, µM (series often up to 46.1 µM), for the others: at the highest dose activity, negative = less viability, usual class: cytotoxic; HT-1080-NT fibrosarcoma viability, CellTiter-Glo ATP luminescence, 48 h; 360,000 tested, 1.6% active;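 note: NT is the 2HG producing partner of a matched IDH1 knockdown line; potency is the fitted concentration of half-maximal effect; 0% = DMSO-treated cells and -100% = media-only wells without cells; nearly all actives have a fitted effect of over 55% in size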
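Read-out is CellTiter-Glo luminescence after 10 minutes at room temperature, following 48 hours' compound treatment of HT-1080-NT cells (750 cells/well, RPMI, 5% FBS, 37 degrees C).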
DT40 TDP1 CPT – DT40-hTDP1 cell growth loss with CPT; chicken DT40 Tdp1-/-;hTDP1 cells + 20 nM CPT, ATP luminescence, 48 h; AID 686979; Potency, µM (highest dose often 46.2 µM), for the others: top-dose activity change, negative = growth inhibition, actives largely listed as inhibitors; 420,000 tested, 12% active; note: potency is the fitted concentration of half-maximal effect; nearly all actives have a fitted effect of over 55% in size
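Cell growth measured by CellTiter-Glo luminescence after a minimum 48 h, 37 C compound exposure with 20 nM CPT in Tdp1-knockout DT40 cells stably expressing hTDP1, seeded 400/well; qHTS titration format.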
HT1080 IDH1KD tx – HT-1080 IDH1 knockdown cell toxicity (counter line). Potency, µM (top dose mostly 46.1 µM), inactives show at the highest dose activity, negative = toxicity, usual class: cytotoxic. HT-1080 IDH1 knockdown viability, ATP luminescence, 48 h. 360,000 tested, 2% active;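 note: potency is the fitted concentration of half-maximal effect; 0% = DMSO wells and -100% = cell-free medium wells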
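IDH1KD HT-1080 cells, 750/well, RPMI + 5% FBS; compound pinned after 2 h settling; 48 h, 37 °C; CellTiter-Glo luminescence; % activity normalised to DMSO and no-cell wells; curves fitted, classed by r2 and efficacy.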
IL-1B inflam inh – inhibitors of inflammasome signaling (IL-1 beta secretion); AID 743279; THP-1 LPS/ATP IL-1B secretion, AlphaLISA, 16 h; hits give low values; 360,000 tested, 4.7% active; activity change, % at 57.5 µM; in the data active = activity change below about -50%; inconclusive = mostly about -30% to -49%
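THP-1 cells pretreated 1 hr with compounds (up to 57.5 uM final), then stimulated with LPS (250 ng/mL final) plus ATP (1.25 mM final); secreted IL-1B measured by AlphaLISA after 16 hr, decreased signal indicating inhibition.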
DT40 TDP1 no CPT – qHTS for Inhibitors of human tyrosyl-DNA phosphodiesterase 1 (TDP1): qHTS in cells in absence of CPT | AID 686978, 2013 | Potency, µM (doses to about 46.2 µM), for the others: at the top dose activity change, negative = growth inhibition, usual class: inhibitors | 420,000 tested, 15% active | DT40 Tdp1-/- hTDP1 cells, no CPT, ATP luminescence, 48 h; note: potency is the fitted concentration of half-maximal effect; nearly all actives have a fitted effect of over 55% in size
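Stably hTDP1-transfected Tdp1-null chicken DT40 cells were treated with library compounds minus camptothecin and grown for at least 48 hr at 37 °C, after which cellular ATP was quantified by luminescence.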
An asterisk follows results filed as active; ? = inconclusive; nt = no result shown; ! = not confirmed by another sample; [ ] = dose if it differs, or a comment. Unless noted, calls come from the whole dose curve; as a rule, active = well fitted curve in the direction sought with a large enough effect; inconclusive = small, poorly fitted or top-dose-only effect, or another doubt; inactive = no such curve, though single readings can be large; an effect the other way counts as inactive or inconclusive. Unless noted, % is set by controls: 0 for no effect and ±100 for the full control effect.

SMILES	HT1080-NT tox	DT40 TDP1 CPT	HT1080 IDH1KD tx	IL-1B inflam inh	DT40 TDP1 no CPT
O=C(CN1CC=C(c2ccccc2)CC1)NC(=O)NC1CCCCC1	0%	-19%	-7%	-6	?
CC(Cc1ccsc1)NCc1cn[nH]c1-c1ccc(F)cc1F (centres undefined)	-15%	?	-21%	-54*	?
O=C(c1cc(F)ccc1F)C1CCCN(Cc2ccc3nonc3c2)C1 (centres undefined)	-8%	1%	-9%	-14	-24%
C#C[C@]1(O)CCC2C3C(=O)C=C4C(Cl)=CCC[C@]4(C)C3CC[C@@]21C (some centres undefined)	10µM*	16µM*	33µM*	-90*	10µM*
CC(=NCc1ccco1)c1c(O)n(C)c(=O)n(C)c1=O	-3%	-22%	-22%	-11	-13%
OC(c1ccc(F)cc1)C(c1ccccc1)N1CCOCC1 (centres undefined)	1%	0%	6%	10	-10%
COC(=O)C1=C(c2ccc(OCc3ccccc3)cc2)C[C@@H]2CC[C@H]1N2C(=O)NCc1ccccc1OC	-14%	16µM*	-25%	-4	8.2µM*
CCCCCCC(=O)O[C@H]1CC[C@H]2[C@@H]3CC[C@H]4CC(=O)C=C(C)[C@]4(C)[C@H]3CC[C@]12C	nt	3%	nt	nt	?
NNC(=O)CN1C(=O)CN=C(c2ccccc2)c2cc(Br)ccc21	9%	2%	11%	nt	-9%
COc1ccccc1Cc1c(-c2ccc(F)cc2)nc2cc(C)c(Br)c(C)n12	-13%	?	-22%	26	23µM*
C=C(C)[C@@H]1CC[C@]2(C(=O)O)CC[C@]3(C)C(CCC4[C@@]5(C)CC[C@H](O)C(C)(C)C5CC[C@]43C)C12 (some centres undefined)	?	6.5µM*	?	41	7.3µM*
c1ccc(C(c2ccccc2)N2CCN(c3ccc4ccccc4n3)CC2)cc1	-11%	?	-23%	0	?
COC(=O)C1=C(C(=O)OC)C2OC1c1cc3ccccc3cc12	?	0.46µM*	3.3µM*	0	0.73µM*
C[C@@H]1CN([C@@H](C)CO)C(=O)c2c(c3ccccc3n2C)-c2ccccc2CO[C@H]1CN(C)S(=O)(=O)c1ccc(C#N)cc1	-15%	5%	-28%	-21	?
COc1ccc(NC(=S)Nc2ncccc2C)c(OC)c1	7.1µM*	-25%	10µM*	-78*	?
COc1cccc(N2CCN(C(=O)C3CCN(S(=O)(=O)c4ccc5c(c4)oc(=O)n5C)CC3)CC2)c1	1%	16µM*	8%	-3	18µM*
CC(=O)c1cn(CCCOc2ccccc2)c2ccccc12	-15%	?	-3%	-4	16µM*
CN1CCN(c2cc3c(nn2)Oc2ccccc2N3C)CC1	nt	8%	nt	nt	?
COc1ccc(/C=C/c2nc(-c3ccccc3O)n(-c3ccccc3)n2)cc1OC	nt	10µM*	nt	nt	10µM*
Ic1ccccc1CN[C@@H]1C2CCN(CC2)[C@@H]1C(c1ccccc1)c1ccccc1	18µM*	12µM*	21µM*	-50*	6.5µM*
CCC(c1nnnn1C1CCCCC1)N1CCC2(CC1)C(=O)NCN2c1ccccc1 (centres undefined)	6%	?	2%	0	?
CN(C)C(=O)Oc1ccc2oc(=O)cc(-c3cc4ccccc4o3)c2c1	4%	-23%	7%	0	-13%
CSCCC(c1nnnn1C(C)(C)C)N1CCC2(CC1)C(=O)NCN2c1ccccc1 (centres undefined)	-22%	?	2%	-10	?
CN(C)P(=NC(=S)c1cccn1C)(N(C)C)N(C)C	?	8.2µM*	-26%	3	4.1µM*
COc1cc2c(cc1O)-c1c(O)c(OC)cc3c1[C@H](C2)N(C)CC3	nt	-43%	nt	nt	?
SMILES	HT1080-NT tox	DT40 TDP1 CPT	HT1080 IDH1KD tx	IL-1B inflam inh	DT40 TDP1 no CPT
Cc1ccc(C)c(-n2c(C)nc3ccccc3c2=O)c1	?	?	7%	13	?
CC(C)COP(=O)(OCC(C)C)C(Nc1ccccc1)c1ccccc1 (centres undefined)	18µM*	?	?	-58*	?
CCOC(=O)C1=CC(=C2C(=O)N(CC)C(=S)N(CC)C2=O)c2ccccc2O1	5%	1%	4%	-15	-9%
CCC(=Nc1ccccc1NC(C)=O)c1c(O)n(C)c(=O)n(C)c1=O	-2%	2%	11%	8	-5%
O=C1OC(=O)C2C1[C@@H]1CC[C@H]2O1 (some centres undefined)	?	17%	?	18	5%
CC(C)C[C@H]1CN(CCCC[C@H]2CNC(=O)C(=O)N2CCC2CCCCC2)C(=O)C(=O)N1CCC1CCCCC1	1%	?	23µM*	8	21µM*
Cc1cccc(CN2CCN(Cc3ccc(Cl)cc3)CC2)c1	-15%	?	-28%	?	21µM*
COP(=S)(OC)Oc1ccc(S(N)(=O)=O)cc1	nt	-7%	nt	nt	-4%
Cc1cccnc1-n1c(-c2ccccc2)nc2ccccc2c1=O	0%	13µM*	2%	0	13µM*
c1ccc2sc(C3(N4CCCCC4)CCCCC3)cc2c1	nt	27µM*	nt	nt	18µM*
COc1cc(/C=C2\C(=O)NC(=O)N(c3ccccc3)C2=O)cc(OC)c1OC	10%	-4%	12%	25	-3%
Cc1ccc(CCN2CC(C(=O)N3CCC4(CC3)OCCO4)CC2=O)cc1 (centres undefined)	13%	-2%	16%	2	-5%
O=C1NC(=O)C(=Cc2ccc(SC3CCCCC3)o2)C(=O)N1	?	16µM*	?	?	?
CCN[C@H](C)Cc1cccc(C(F)(F)F)c1	nt	3%[92.5 µM]	nt	nt	4%[92.5 µM]
C#C[C@]1(O)CC[C@H]2[C@@H]3CCC4=CC(=O)CC[C@]4(C)[C@H]3CC[C@@]21C	20%	-23%	2%	3	-11%
COc1ccc(CN2CCN(C(=O)Cc3ccccc3)CC2)cc1OC	-3%	-24%	0%	6	0%
COc1cc2c(cc1O)[C@@H]1Cc3ccc(OC)c(O)c3CN1CC2	2.6µM*	4.6µM*	2.6µM*	19	4.1µM*
O=C(c1ccco1)c1cn(Cc2ccccc2)c2ccccc12	-12%	7%	-22%	4	?
COc1cc(/C=C/c2nc3ccccc3c(=O)n2-c2cccc(O)c2)ccc1O	-24%	?	?	-23	18µM*
CC1=CC(=O)C2=C(C)C[C@H](O)[C@@H]3[C@H](OC(=O)[C@H]3C)[C@@H]12	16%	6%	1%	-79*	16%
CC1OC(OC2C(O)CC(OC3C(O)CC(OC4CCC5(C)C(CCC6C5CCC5(C)C(C7=CC(=O)OC7)C(O)CC65O)C4)OC3C)OC2C)CC(O)C1O (centres undefined)	1µM*	1.5µM*	0.58µM*	-99*	0.82µM*
CCOC(=O)C(O)(c1ccc(NC(=O)NC)cc1)C(F)(F)F (centres undefined)	14%	-10%	18%	14	-6%
